The supplement of paper PMC12494721
Structures can show the parent of a compound that is named as a salt.

Legend:
Details in all cases: incubation time: 27 h, anaerobic, 37 °C;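 for the amine columns active = adjusted P below 0.05 in both replicates with a change the same way and a mean fold change under 0.8 or over 1.25; inactive = the rest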
[1] = system: Clostridium sporogenes DSM 1664; assay: growth (OD595) fold change vs plate DMSO controls (fold change (ratio)); higher = more growth
Method in brief: (§1)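 The 96-well mGAM cultures had been kept anaerobic for 27 h at 37 °C before being shaken and read at 595 nm. Blank subtraction, compound background correction with 20 µM compound solutions in water, and a calibration factor of 5 turned the readings into OD. Growth is given as the fold change versus the median of plate DMSO controls. Fold changes above 1.5 were set to NA, and the values are means of 2 biological replicates.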

Escherichia coli IAI1 [2] = assay: as above
Method in brief: as §1

[3] = system: Klebsiella aerogenes DSM 30053; assay: as above
Method in brief: as §1

[4] = system: Ruminococcus gnavus DSM 108212; assay: as above
Method in brief: as §1

[5] = system: Klebsiella aerogenes DSM 30053; assay: fold change of Histamine concentration vs plate DMSO controls (fold change (ratio)); higher = more amine produced, active = hit call of the paper (significant change in both replicates, either direction)
Method in brief: (§2)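 Amines were quantified by LC–triple-quadrupole MS in dynamic MRM mode against external calibration curves, with drift correction within each batch. The samples were whole anaerobic mGAM cultures of four gut bacterial strains, grown for 27 h at 37 °C in 80 µL wells and extracted with cold acetonitrile/methanol with 0.1% formic acid, then centrifuged. Values are reported as fold change over DMSO controls on the same plate. The mean of 2 biological replicates is given.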

[6] = system: Clostridium sporogenes DSM 1664; assay: fold change of Tryptamine concentration vs plate DMSO controls (fold change (ratio)); higher = more amine produced, active = hit call of the paper (significant change in both replicates, either direction)
Method in brief: as §2

[7] = system: Ruminococcus gnavus DSM 108212; assay: as above
Method in brief: as §2

Escherichia coli IAI1 [8] = assay: fold change of Putrescine concentration vs plate DMSO controls (fold change (ratio)); higher = more amine produced, active = hit call of the paper (significant change in both replicates, either direction)
Method in brief: as §2

[9] = system: Klebsiella aerogenes DSM 30053; assay: as above
Method in brief: as §2

Escherichia coli IAI1 [10] = assay: fold change of Cadaverine concentration vs plate DMSO controls (fold change (ratio)); higher = more amine produced, active = hit call of the paper (significant change in both replicates, either direction)
Method in brief: as §2

[11] = system: Klebsiella aerogenes DSM 30053; assay: as above
Method in brief: as §2

[12] = system: Ruminococcus gnavus DSM 108212; assay: fold change of 2-Phenylethylamine concentration vs plate DMSO controls (fold change (ratio)); higher = more amine produced, active = hit call of the paper (significant change in both replicates, either direction)
Method in brief: as §2

| SMILES | growth [1] | growth (Escherichia coli IAI1 [2]) | growth [3] | growth [4] | fold change of Histamine concentration [5] | fold change of Tryptamine concentration [6] | fold change of Tryptamine concentration [7] | fold change of Putrescine concentration (Escherichia coli IAI1 [8]) | fold change of Putrescine concentration [9] | fold change of Cadaverine concentration (Escherichia coli IAI1 [10]) | fold change of Cadaverine concentration [11] | fold change of 2-Phenylethylamine concentration [12] |
| --- | --- | --- | --- | --- | --- | --- | --- | --- | --- | --- | --- | --- |
| CNCC[C@@H](Oc1ccccc1C)c1ccccc1 [Tomoxetine hydrochloride] (20 µM) | 1.11 | 1.01 | 0.98 | 1.1 | 0.978 (inactive) | 1.1 (inactive) | 1 (inactive) | 0.969 (inactive) | 0.968 (inactive) | 0.989 (inactive) | 1 (inactive) | 1.05 (inactive) |
| CC#CCn1c(N2CCC[C@@H](N)C2)nc2c1c(=O)n(Cc1nc(C)c3ccccc3n1)c(=O)n2C [Linagliptin] (20 µM) | 1.01 | 1.03 | 0.993 | 0.856 | 1.08 (inactive) | 1.07 (inactive) | 1.02 (inactive) | 1.01 (inactive) | 1.02 (inactive) | 0.983 (inactive) | 0.996 (inactive) | 0.997 (inactive) |
| CCS(=O)(=O)CCn1c([N+](=O)[O-])cnc1C [Tinidazole] (20 µM) | 0 | 0.988 | 0.99 | 0.176 | 0.852 (inactive) | 0.0351 (active) | 0.0414 (active) | 1.01 (inactive) | 0.977 (inactive) | 1.04 (inactive) | 0.993 (inactive) | 0.0315 (active) |
| CC(CN(C)C)C(C)(O)Cc1ccc(Cl)cc1 (stereo unspecified) [Clobutinol hydrochloride] (20 µM) | 0.926 | 1.01 | 1.02 | 1.26 | 1.03 (inactive) | 1.02 (inactive) | 0.975 (inactive) | 0.975 (inactive) | 0.997 (inactive) | 0.965 (inactive) | 0.988 (inactive) | 0.988 (inactive) |
| CNCC(O)c1ccc(O)c(O)c1 (stereo unspecified) [Racepinephrine hydrochloride] (20 µM) | 1.15 | 1.07 | 1.27 | 1.24 | 0.938 (inactive) | 1.05 (inactive) | 1.05 (inactive) | 1.01 (inactive) | 1.02 (inactive) | 0.94 (inactive) | 1.03 (inactive) | 1.05 (inactive) |
| CC[C@H]1OC(=O)[C@H](C)[C@@H](O[C@H]2C[C@@](C)(OC)[C@@H](O)[C@H](C)O2)[C@H](C)[C@@H](O[C@@H]2O[C@H](C)C[C@H](N(C)C)[C@H]2O)[C@](C)(O)C[C@@H](C)/C(=N\OCOCCOC)[C@H](C)[C@@H](O)[C@]1(C)O [Roxithromycin] (20 µM) | 0.00175 | 0.826 | 0.95 | 0.194 | 0.995 (inactive) | 0.0367 (active) | 0.0981 (active) | 0.576 (active) | 0.973 (inactive) | 0.909 (inactive) | 1 (inactive) | 0.123 (active) |
| Cc1nc(C)c(Cl)c(O)c1Cl [Clopidol] (20 µM) | 1.18 | 1.01 | 1.04 | 1.14 | 1 (inactive) | 0.998 (inactive) | 1.01 (inactive) | 1.02 (inactive) | 0.991 (inactive) | 1.02 (inactive) | 0.985 (inactive) | 1.01 (inactive) |
| NNc1nncc2ccccc12 [Hydralazine hydrochloride] (20 µM) | 0.972 | 0.997 | 1 | 0.792 | 1.07 (inactive) | 0.967 (inactive) | 1.03 (inactive) | 0.983 (inactive) | 1.01 (inactive) | 0.997 (inactive) | 0.994 (inactive) | 0.96 (inactive) |
| COc1ccc(CCC(=O)c2c(O)cc(O[C@@H]3O[C@H](CO)[C@@H](O)[C@H](O)[C@H]3O[C@@H]3O[C@@H](C)[C@H](O)[C@@H](O)[C@H]3O)cc2O)cc1O [Neohesperidin Dihydrochalcone (Nhdc)] (50 µM) | 1.25 | 0.987 | 1.01 | 1.05 | 1.02 (inactive) | 1.01 (inactive) | 0.995 (inactive) | 1.01 (inactive) | 1.02 (inactive) | 0.96 (inactive) | 0.99 (inactive) | 0.961 (inactive) |
| CC(=O)Nc1ccc(OCC(O)CNC(C)C)cc1 (stereo unspecified) [Practolol] (20 µM) | 0.924 | 1.01 | 1 | 1.17 | 1.03 (inactive) | 1.05 (inactive) | 1.04 (inactive) | 1.04 (inactive) | 0.993 (inactive) | 0.999 (inactive) | 1.01 (inactive) | 1.02 (inactive) |
| CN(C)CCC=C1c2ccccc2COc2ccccc21 [Doxepin hydrochloride] (20 µM) | 1.04 | 0.995 | 0.978 | 0.833 | 0.999 (inactive) | 0.959 (inactive) | 0.977 (inactive) | 1.03 (inactive) | 1 (inactive) | 0.919 (inactive) | 1 (inactive) | 0.921 (inactive) |
| CC(=O)O[C@@]12CO[C@@H]1C[C@H](O)[C@@]1(C)C(=O)[C@H](O)C3=C(C)[C@@H](OC(=O)[C@H](O)[C@@H](NC(=O)OC(C)(C)C)c4ccccc4)C[C@@](O)([C@@H](OC(=O)c4ccccc4)[C@H]21)C3(C)C [Docetaxel] (20 µM) | 0.864 | 1 | 1.03 | 1.05 | 1.05 (inactive) | 0.991 (inactive) | 1 (inactive) | 1.02 (inactive) | 1.01 (inactive) | 1.02 (inactive) | 0.998 (inactive) | 0.956 (inactive) |
| CC(C)(O)c1ccccc1CC[C@@H](SCC1(CC(=O)O)CC1)c1cccc(/C=C/c2ccc3ccc(Cl)cc3n2)c1 [Montelukast] (20 µM) | 0.909 | 1 | 1.02 | 0.923 | 1.07 (inactive) | 0.587 (active) | 0.851 (inactive) | 0.994 (inactive) | 1.05 (inactive) | 1.03 (inactive) | 1.01 (inactive) | 0.842 (inactive) |
